HUVEC tox TNFa: cytotoxicity in TNFa-stimulated HUVEC, primary screen, cytotoxicity control for VCAM1 expression modulator project, imaging, Hoechst nuclei count | HUVEC TNFalpha-stimulated, Hoechst cell count | cell count reduction, % at 2 µM | 93,000 compounds, 0.17% hits;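 active = cell count reduction exceeding the screen mean by over 5 SD, scaled to untreated wells per plate, cut at about 78% in these data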;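 also: cells counted after 24 h of TNF alpha exposure following the 1 h pretreatment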
HUVEC tox IL1B: cytotoxicity in IL-1B stimulated HUVEC, primary screen, cytotoxicity control for IL-1B NFkB translocation project, imaging, Hoechst nuclear count, IL-1B stimulus. AID 845, 2007. HUVEC cell count loss. cell count reduction, % at 2 µM. 94,000 compounds, 0.41% hits;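 active = cell count reduction more than 3 SD above the screen-wide mean, cut at about 70% in these data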;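 also: normalized per plate to untreated control cells as the no-loss baseline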
VCAM1 TNFa inh: inhibitors of TNFa-induced VCAM1 expression, primary screen, imaging, HUVEC, TNFa stimulus, immunofluorescence; HUVEC TNFa-induced VCAM-1 immunofluorescence, high-content imaging; inhibition, % at 2 µM; 95,000 compounds, 0.48% hits; AID 802, 2007;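 active = inhibition above the batch mean plus 3 SD, with images confirmed as a hit by eye, cut at about 37% in these data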;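 also: 0% = TNF-stimulated DMSO wells and 100% = unstimulated control wells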
NFkB transloc pot: enhancers of NFkB p65 translocation in HUVEC – imaging, IL-1B stimulus, high-content imaging, primary screen | HUVEC IL-1B NFkB p65 nuclear translocation imaging | activation, % at 2 µM | 94,000 compounds, 0.3% hits;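 active = activation above 40%, about the mean plus 3 SD, also judged a hit on visual image review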;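 also: percent activation is computed from the nuclear over cytoplasmic p65 intensity ratio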
E-sel TNF inh: E-selectin induction blockers in HUVEC – imaging, immunofluorescence, high content, primary screen. HUVEC TNFa-induced E-selectin immunofluorescence. AID 1246, 2008. inhibition, % at 2 µM. 120,000 compounds, 0.71% hits;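 active = inhibition above the batch mean plus 3 SD, and confirmed as a hit on visual image review, cut at about 43% in these data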;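 also: 0% = TNF-stimulated DMSO wells and 100% = unstimulated control wells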
NFkB transloc inh: inhibitors of IL-1B driven NFkB p65 nuclear import, primary screen, imaging, HUVEC, IL-1B stimulus, high-content imaging; 94,000 compounds, 0.43% hits; AID 796, 2007; HUVEC IL-1B NFkB p65 nuclear translocation imaging; inhibition, % at 2 µM;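 active = inhibition above about 30% together with a positive call from visual inspection of the well image, limit read from the data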;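 also: nuclear over cytoplasmic p65 intensity ratio measured by imaging; 0% = IL-1B stimulated DMSO wells and 100% = unstimulated DMSO wells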
The depositor's hits bear a star; ? = inconclusive; . = not tested or not shown. Hits are enriched below; roughly 1.7% of the tested compounds scored in any of these assays.

SMILES	HUVEC tox TNFa	HUVEC tox IL1B	VCAM1 TNFa inh	NFkB transloc pot	E-sel TNF inh	NFkB transloc inh
CC(C)NC1CS(=O)(=O)CC1O (stereo not drawn)	100.0*	-7.3	?	9.8	11.6	-9.8
CCOC(=O)c1c(NC(=O)CSc2nnc(C)c(=O)[nH]2)sc(C)c1C	.	.	.	.	65.2*	.
Cc1cccc(OCCN2CSC(=S)N(C)C2)c1	13.9	-0.9	42.7*	33.0	.	-33.0
CCC1CCC(C(=O)NC(CCSC)C(=O)NCCN(CC(C)C)CC(C)C)CC1 (stereo not drawn)	.	.	.	.	-6.0	.
CC(=O)NC(Cc1ccccc1)C(=O)NC1CCN(C(=O)NC2CCCCC2)CC1 (stereo not drawn)	-6.1	-0.4	-4.4	4.5	.	-4.5
COCC(C)NC(=O)CSc1nc(-c2ccccc2)c(-c2ccccc2)o1 (stereo not drawn)	-23.1	-3.8	-5.1	15.6	-5.2	-15.6
CCOc1ccc(OCC(=O)c2c(O)c3ccccc3oc2=O)cc1	-22.7	14.2	8.3	-14.8	.	14.8
O=C(NCC1CCCO1)NC1CCCCC1 (stereo not drawn)	0.4	94.0*	-3.4	-20.3	-18.6	20.3
Cc1ccc(Cl)cc1N1CCN(C(=O)c2cc3c(=O)[nH]c4ccccc4c3n2C)CC1	.	.	.	.	-16.8	.
COc1ccc(C(=O)NC(=S)NCc2ccc(-c3nc4ccccc4o3)cc2)cc1OC	1.7	-29.4	-8.9	23.7	7.7	-23.7
CC(C)C(=O)N=C1SC2CS(=O)(=O)CC2N1Cc1ccccc1 (stereo not drawn)	.	.	.	.	8.8	.
CCOC(=O)N1CCC(=NNC(=O)c2ccc(O)cc2)CC1	.	.	.	.	-4.8	.
CC1=NN(C(=O)CCc2ccccc2)C(O)(c2ccncc2)C1 (stereo not drawn)	.	.	.	.	-2.9	.
O=C(c1cccn2c(=O)c3cc(Br)ccc3nc12)N1CCN(c2ccccn2)CC1	16.0	-25.5	-7.4	-9.5	19.1	9.5
CCOc1ccc(C(=O)NC(=S)NC2CCCC2)cc1[N+](=O)[O-]	.	.	.	.	-19.1	.
Cc1nc(SCc2ccc(Br)cc2)[nH]c(=O)c1C	32.7	8.5	66.8*	0.3	15.2	-0.3
CCC(C)C1C(C#N)=C(N)Oc2n[nH]c(C)c21 (stereo not drawn)	-19.5	2.5	-6.8	-3.3	12.1	3.3
O=C(Nc1ccc(Cn2cccn2)cc1)c1ccc(COc2cccc(Br)c2)cc1	7.0	0.6	10.4	57.0*	-18.4	-57.0
COC(=O)CSc1nnc(CNC(=O)c2cc(OC)c(OC)c(OC)c2)n1C	-13.9	78.4*	1.1	-12.5	-8.4	12.5
Cc1ccc(Nc2nc(CSc3nnnn3C)cs2)cc1	-25.4	4.4	96.3*	-0.9	14.8	0.9
Cc1ccc(N(CC(=O)O)C2SC(=O)NC2=O)cc1 (stereo not drawn)	42.4	8.8	9.1	-5.0	-17.8	5.0
COc1ccc(Cn2c(-c3ccc(C)cc3)c[n+]3ccccc23)cc1	.	.	.	.	-20.1	.
O=C(CSc1nc2ccccc2c(=O)n1-c1ccccc1)NCc1ccco1	88.2*	-9.7	42.5	4.3	10.2	-4.3
CC(C)c1ccc2[nH]c(O)c(N=NC(=O)c3cccc(S(=O)(=O)N4CCCCC4)c3)c2c1	.	.	.	.	11.6	.
O=C(Nc1nc(-c2cccc([N+](=O)[O-])c2)cs1)c1cccc([N+](=O)[O-])c1C(=O)O	.	.	.	.	0.8	.
SMILES	HUVEC tox TNFa	HUVEC tox IL1B	VCAM1 TNFa inh	NFkB transloc pot	E-sel TNF inh	NFkB transloc inh
COc1cccc(NC(=O)CCc2nc(-c3ccccc3F)no2)c1	12.8	81.9*	-0.3	-5.2	19.8	5.2
O=C(N/N=C\c1ccc(CNS(=O)(=O)c2ccc(Cl)cc2)o1)C(=O)Nc1ccc(Oc2ccccc2)cc1	.	.	.	.	91.8*	.
O=C(NCC(c1cccnc1)N1CCOCC1)c1ccc2c(c1)OCO2 (stereo not drawn)	0.7	-32.2	7.4	-35.7	-19.6	35.7*
Fc1ccc(C2=CC(c3ccco3)n3ncnc3N2)cc1 (stereo not drawn)	.	.	.	.	4.3	.
COc1ccccc1-c1nnc2n1N=C(c1ccc(O)c(O)c1)CS2	55.9	-60.0	95.5*	-8.9	28.8	8.9
COCCNC(=O)C(c1ccc(F)cc1)N(CC1CCCO1)C(=O)CCC(=O)Nc1ccccn1 (stereo not drawn)	-28.7	-12.9	-13.5	-0.7	69.1*	0.7

Source: PubChem BioAssay (Columbia University Molecular Screening Center)
